Where “and” joins values, the source holds several entries; their conditions need not be identical. Identical values can stand only once. The panel holds about 83,000 compounds, 20% with a hit somewhere; the sample as a whole holds those more often.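 Single-concentration screen, 48 h exposure, 96-well plates. Endpoint: percent growth. Below 10 = active.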 Values without a mark were called inactive. Calls of active or inactive are those of the source.
Tested on: MDA-MB-468 breast
Assay: NCI-60 one-dose screen, 48 h (100 = growth as untreated, 0 = no growth, -100 = all killed)
Settings: 10 µM unless noted

| SMILES | growth |
| --- | --- |
| O=[N+]([O-])c1ccc(/C(=C/c2ccccc2)[n+]2ccccc2)cc1 | 101% |
| CC1=CC[C@@H]2C(C)(C)C(=O)CC[C@@]2(C)[C@@H]1COc1ccc2ccc(=O)oc2c1 | 43.1% |
| COc1ccc(-c2nc3sc(C)cn3c2/C=C/C(=O)c2cc(OC)c(OC)c(OC)c2)cc1 | 25.5% |
| O=C1CC(N2C(=O)/C(=C/C(Cl)=C\c3ccc([N+](=O)[O-])cc3)SC2=S)C(=O)N1c1ccc(Cl)cc1 (stereo not given) | -6.24% (active) |
| Cc1cc2nc3c4ccccc4n(CCN(C)C)c3nc2cc1C | -12.1% (active) |
| CCCCCCCC/C=C\CCCCCCCCOc1ccc(CC(=O)NCC[N+]2(C)CCOCC2)cc1 | 43.9% |
| Nc1c(Cl)cc2c(c1Br)C(=O)c1ccccc1C2=O | 85.4% |
| COc1ccc2nc(N=Nc3c(O)ccc4ccccc34)sc2c1 | 25.3% |
| NC(=S)NNC1CCCCC1 | 99% |
| CN(C)c1ccc(C2(Cl)c3ccccc3N(C)c3ccccc32)cc1 | 50.8% |
| CC1(C)CC[C@]2(C(=O)O)CC[C@]3(C)C(=CCC4[C@@]5(C)C[C@@H](O)[C@@H]6OC(c7cccc([N+](=O)[O-])c7)OC[C@@]6(C)C5CC[C@]43C)C2C1 (stereo not given in full) | 76% |
| COC(=O)C1=Nc2ccc(F)cc2/C1=C/c1sc(=S)[nH]c1O | 13.4% |
| C[C@@H](Nc1c(C#N)cnc2ccc(-c3cnc(N)nc3)cc12)c1ccccc1 | -8.47% (active) |
| CC(=O)CC(c1cccs1)c1c(-c2ccccc2)[nH]c2ccccc12 (stereo not given) | 100% |
| C=C(C=O)[C@@H]1CC[C@]2(C)[C@H](CC=C3[C@H]4[C@@H](C)[C@H](C)CC[C@]4(C(=O)OC)CC[C@]32C)[C@@]1(C)CCC#N | -18.1% (active) |
| COc1cccc(/C=C2\COc3ccc(-c4ccccc4)cc3C2=O)c1 | 7.82% (active) |
| CCOC(=O)c1ccncc1 | 89.1% |
| CC1(O)CCC(Nc2cc(-c3ccc(C(F)(F)F)cc3)c(C#N)c3nc4ccccc4n23)CC1 (stereo not given) | 86.8% |
| O=[N+]([O-])c1ccc(-c2cc3c(Nc4ccc(OCc5cccc(Cl)c5)c(Cl)c4)ncnc3s2)cc1 | 56.2% |
| O=S(=O)(O)C(Nc1ccccc1)c1ccccc1 (stereo not given) | 92.7% |

| SMILES | growth |
| --- | --- |
| CCOC(=O)c1ccc(Nc2sc(C(=O)c3ccc(Br)cc3)c(N)c2C#N)cc1 | 1.55% (active) |
| O=C(NNc1nc2cc(F)cc(F)c2n2cccc12)c1cnccn1 | -10.9% (active) |
| CC1OC(O[C@@H]2[C@H](O)C(CO)OC(O[C@H]3COC(O[C@H]4CC[C@]5(C)[C@H]6CC[C@]78OC[C@@]9(CC[C@](C)(C=O)C[C@H]97)C(=O)C[C@@]8(C)[C@]6(C)CC[C@H]5C4(C)C)[C@@H](O)[C@@H]3O)[C@H]2OC2OC[C@@H](O)[C@@H](O)[C@@H]2O)[C@@H](O)[C@@H](O)[C@H]1O (stereo not given in full) | 104% |
| CN(C)c1ccc2nc3ccc(=[N+](C)C)cc-3sc2c1 | -31.5% (active) and -9.26% (active) and -4.98% (active) |
| COC1CC(OC(=O)c2ccc([N+](=O)[O-])cc2)C(COC(=O)c2ccc([N+](=O)[O-])cc2)O1 (stereo not given) | 93.6% |
| NS(=O)(=O)c1ccc(N2CC(c3nc4ccccc4[nH]3)CC2=O)cc1 (stereo not given) | 113% |
| COc1cc(C)c2sc3ccccc3c(=O)c2c1NCCN(C)C | 49% |
| CC(=O)N1N=C(c2ccc(F)cc2)CC1c1sc(N(C)Cc2ccccc2)nc1Cl (stereo not given) | 98.1% |
| CCc1ccc(CNCC(O)c2ccccc2)cc1 (stereo not given) | -1.1% (active) |
| O=[N+]([O-])c1ccc(Sc2nc(Cl)nc(NC3CCCC3)n2)cc1 | -46.5% [100 µM] (active) |
| CCC1CCC(C)NC1 (stereo not given) | 92.4% |
| CS(=O)(=O)Nc1cc(-c2ccc3ncc(C#N)c(NCc4ccccc4F)c3c2)cnc1Cl | -16.8% (active) |
| COc1ccc(C(=O)/C=C/c2cccnc2Nc2cc(OC)c(OC)c(OC)c2)cc1 | 9.95% (active) |
| CCOC(=O)/C(=C\c1ccccc1Cl)P(=O)(OCC)OCC | 43.5% |
| O=C(CSc1nc2ccccc2[nH]1)Nc1cccc(Cl)c1 | 113% |
| CCCCCCCCOC(=O)c1ccccn1 | 107% |
| O=C(NCc1ccccc1)Nc1ccccc1CNc1nc(Nc2ccc(OCCN3CCCC3)cc2)ncc1Cl | 74.5% |
| O=C(Nc1ccc(Br)cc1F)c1cc(Br)ccc1O | -13.6% (active) |
| Cn1c2c(cc(S(=O)(=O)c3ccccc3)c1=O)CCc1c-2cnn1-c1cccc(Cl)c1 | 67% |
| CC[C@@]1(C(N)=O)CC2C=CC1C2 (stereo not given in full) | 103% |

— PubChem BioAssay (NCI)
